Data: PMC7862700, “An all-to-all approach to the identification of sequence-specific readers for epigenetic DNA modifications on cytosine”

Key:
Experiment in all cases: DAPPL (digital affinity profiling via proximity ligation, sequencing); 10 mM Tris-HCl pH 7.5, 50 mM NaCl, 1 mM DTT, 4% glycerol, room temperature, 30 min; GST-TFs on glutathione beads, 16-mer random dsDNA library, 0.1% formaldehyde crosslink after washing; high values mean tight binding
[1] = molecular target: T1, FLI1 (Homo sapiens, UniProt Q01543 1-452); settings: protein: recombinant; tags: N-terminal GST; dsDNA, one strand shown
T1 sequence: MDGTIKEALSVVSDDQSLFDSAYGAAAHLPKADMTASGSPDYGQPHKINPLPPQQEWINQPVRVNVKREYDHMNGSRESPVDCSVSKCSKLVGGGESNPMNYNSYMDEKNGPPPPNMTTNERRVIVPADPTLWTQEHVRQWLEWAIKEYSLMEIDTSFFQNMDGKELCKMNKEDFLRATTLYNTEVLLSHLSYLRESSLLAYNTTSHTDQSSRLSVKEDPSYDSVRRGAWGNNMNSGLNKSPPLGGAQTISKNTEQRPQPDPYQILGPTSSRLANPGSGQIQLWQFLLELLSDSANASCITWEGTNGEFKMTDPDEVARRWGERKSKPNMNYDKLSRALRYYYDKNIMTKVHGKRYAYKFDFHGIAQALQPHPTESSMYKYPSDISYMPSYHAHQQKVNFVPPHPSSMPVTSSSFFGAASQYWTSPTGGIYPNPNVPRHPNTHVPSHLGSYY
Outline: (§1)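 Binding signal is defined as a hexamer's read frequency for one factor over its frequency for the tag-only sample. To obtain reads, GST-fused human transcription factors were expressed in yeast, captured on glutathione beads, barcoded with DNA and pooled with that sample. Pools met 200 nmole of a 16-mer random double-stranded DNA library in Tris/NaCl/DTT/glycerol buffer for 30 min at room temperature before washing, 0.1% formaldehyde crosslinking, proximity ligation (BsaI/T4 ligase, 1 h, 37 °C), PCR and Illumina NextSeq500 sequencing.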

[2] = molecular target: T2, ELK1 (Homo sapiens, UniProt P19419 1-428); settings: protein: recombinant; tags: N-terminal GST; dsDNA, one strand shown
T2 sequence: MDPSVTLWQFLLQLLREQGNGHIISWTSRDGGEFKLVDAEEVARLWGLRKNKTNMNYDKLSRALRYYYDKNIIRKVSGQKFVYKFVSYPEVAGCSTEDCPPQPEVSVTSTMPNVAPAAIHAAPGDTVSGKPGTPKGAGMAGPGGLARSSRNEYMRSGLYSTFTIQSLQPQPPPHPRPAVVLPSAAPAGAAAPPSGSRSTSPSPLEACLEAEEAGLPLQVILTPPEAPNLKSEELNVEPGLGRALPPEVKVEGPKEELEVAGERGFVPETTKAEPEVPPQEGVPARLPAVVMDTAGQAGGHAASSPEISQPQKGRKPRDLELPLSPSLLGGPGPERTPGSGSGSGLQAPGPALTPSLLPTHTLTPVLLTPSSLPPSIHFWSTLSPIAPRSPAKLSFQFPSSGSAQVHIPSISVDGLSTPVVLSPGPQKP
Outline: as §1

[3] = molecular target: T3, GABPA (Homo sapiens, UniProt Q06546 1-454); settings: protein: recombinant; tags: N-terminal GST; dsDNA, one strand shown
T3 sequence: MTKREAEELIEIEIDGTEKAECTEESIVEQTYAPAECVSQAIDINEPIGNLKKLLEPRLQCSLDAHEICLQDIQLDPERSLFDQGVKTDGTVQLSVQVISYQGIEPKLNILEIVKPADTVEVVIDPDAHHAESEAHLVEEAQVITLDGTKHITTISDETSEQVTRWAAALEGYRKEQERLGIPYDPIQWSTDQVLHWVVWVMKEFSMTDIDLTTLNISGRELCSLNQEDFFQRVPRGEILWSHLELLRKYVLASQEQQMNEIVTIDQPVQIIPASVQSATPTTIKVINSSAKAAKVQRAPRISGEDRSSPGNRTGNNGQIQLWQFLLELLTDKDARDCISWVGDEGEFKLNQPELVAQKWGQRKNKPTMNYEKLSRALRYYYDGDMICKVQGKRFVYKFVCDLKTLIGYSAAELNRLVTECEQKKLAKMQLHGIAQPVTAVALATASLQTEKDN
Outline: as §1

[4] = molecular target: T4, ERG (Homo sapiens, UniProt P11308 1-479); settings: protein: recombinant; tags: N-terminal GST; dsDNA, one strand shown
T4 sequence: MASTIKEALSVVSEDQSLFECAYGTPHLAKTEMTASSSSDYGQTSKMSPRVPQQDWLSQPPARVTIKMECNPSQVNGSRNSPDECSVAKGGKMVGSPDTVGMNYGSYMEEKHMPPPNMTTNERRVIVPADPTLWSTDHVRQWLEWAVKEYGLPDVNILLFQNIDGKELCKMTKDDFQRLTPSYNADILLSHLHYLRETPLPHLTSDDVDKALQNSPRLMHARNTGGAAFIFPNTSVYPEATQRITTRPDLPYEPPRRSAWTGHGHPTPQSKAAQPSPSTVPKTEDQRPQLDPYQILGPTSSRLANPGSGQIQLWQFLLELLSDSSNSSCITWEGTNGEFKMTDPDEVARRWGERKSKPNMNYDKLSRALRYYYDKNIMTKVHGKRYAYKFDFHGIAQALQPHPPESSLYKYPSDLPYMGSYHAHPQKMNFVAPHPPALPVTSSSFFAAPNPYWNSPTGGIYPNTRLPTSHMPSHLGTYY
Outline: as §1

[5] = molecular target: ELF1 (Homo sapiens, UniProt P32519 1-619); settings: protein: recombinant; tags: N-terminal GST; dsDNA, one strand shown
ELF1, sequence (P32519 whole entry): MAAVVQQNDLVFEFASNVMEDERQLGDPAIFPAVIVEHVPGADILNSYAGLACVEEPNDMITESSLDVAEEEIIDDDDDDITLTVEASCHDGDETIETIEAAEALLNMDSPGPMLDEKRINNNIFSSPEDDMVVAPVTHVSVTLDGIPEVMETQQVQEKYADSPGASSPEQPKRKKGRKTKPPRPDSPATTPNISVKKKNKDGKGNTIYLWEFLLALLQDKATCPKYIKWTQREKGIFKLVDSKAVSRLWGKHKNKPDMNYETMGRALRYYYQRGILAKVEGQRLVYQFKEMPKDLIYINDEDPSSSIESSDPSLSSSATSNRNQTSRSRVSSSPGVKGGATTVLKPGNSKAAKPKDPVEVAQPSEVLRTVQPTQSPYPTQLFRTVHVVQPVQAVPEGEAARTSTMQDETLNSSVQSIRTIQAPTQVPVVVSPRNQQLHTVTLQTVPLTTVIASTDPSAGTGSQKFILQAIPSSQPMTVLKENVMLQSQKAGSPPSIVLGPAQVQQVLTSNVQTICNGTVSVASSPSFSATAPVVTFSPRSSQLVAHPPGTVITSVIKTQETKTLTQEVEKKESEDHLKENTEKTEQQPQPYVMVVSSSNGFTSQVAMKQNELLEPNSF
Outline: as §1

[6] = molecular target: T5, EHF (Homo sapiens, UniProt Q9NZC4 1-300); settings: protein: recombinant; tags: N-terminal GST; dsDNA, one strand shown
T5 sequence: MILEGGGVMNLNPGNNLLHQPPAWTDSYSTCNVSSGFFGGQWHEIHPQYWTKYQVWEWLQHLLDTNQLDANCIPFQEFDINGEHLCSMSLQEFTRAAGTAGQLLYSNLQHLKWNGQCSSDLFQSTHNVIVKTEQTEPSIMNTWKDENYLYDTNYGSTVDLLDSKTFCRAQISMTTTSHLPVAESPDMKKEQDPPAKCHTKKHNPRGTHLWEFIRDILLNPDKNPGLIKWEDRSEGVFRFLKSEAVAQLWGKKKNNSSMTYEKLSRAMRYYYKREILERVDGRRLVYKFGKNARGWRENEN
Outline: as §1

[7] = molecular target: SPI1 (Homo sapiens, UniProt P17947 1-270); settings: protein: recombinant; tags: N-terminal GST; dsDNA, one strand shown
Outline: as §1

[8] = molecular target: SPIB (Homo sapiens, UniProt Q01892 1-262); settings: protein: recombinant; tags: N-terminal GST; dsDNA, one strand shown
SPIB, sequence (Q01892 whole entry): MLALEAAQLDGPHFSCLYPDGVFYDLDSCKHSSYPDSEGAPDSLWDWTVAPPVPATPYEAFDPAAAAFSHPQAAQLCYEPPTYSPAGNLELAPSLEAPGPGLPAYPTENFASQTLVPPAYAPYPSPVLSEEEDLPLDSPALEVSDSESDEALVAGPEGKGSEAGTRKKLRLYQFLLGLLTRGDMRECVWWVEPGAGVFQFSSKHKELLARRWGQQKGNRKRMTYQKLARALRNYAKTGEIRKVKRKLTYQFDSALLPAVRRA
Outline: as §1

[9] = molecular target: T6, ELK3 (Homo sapiens, UniProt P41970 1-407); settings: protein: recombinant; tags: N-terminal GST; dsDNA, one strand shown
T6 sequence: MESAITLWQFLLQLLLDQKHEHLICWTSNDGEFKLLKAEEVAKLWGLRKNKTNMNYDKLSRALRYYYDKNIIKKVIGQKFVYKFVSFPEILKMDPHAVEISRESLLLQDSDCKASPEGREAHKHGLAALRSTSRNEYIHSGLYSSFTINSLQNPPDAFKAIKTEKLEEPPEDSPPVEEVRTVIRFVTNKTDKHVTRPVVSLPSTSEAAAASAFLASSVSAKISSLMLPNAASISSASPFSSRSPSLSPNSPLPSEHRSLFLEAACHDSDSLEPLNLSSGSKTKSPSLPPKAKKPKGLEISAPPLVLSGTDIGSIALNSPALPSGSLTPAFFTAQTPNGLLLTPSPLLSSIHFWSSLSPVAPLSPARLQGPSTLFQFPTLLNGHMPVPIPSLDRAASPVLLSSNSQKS
Outline: as §1

[10] = molecular target: T7, FEV (Homo sapiens, UniProt Q99581 1-238); settings: protein: recombinant; tags: N-terminal GST; dsDNA, one strand shown
T7 sequence: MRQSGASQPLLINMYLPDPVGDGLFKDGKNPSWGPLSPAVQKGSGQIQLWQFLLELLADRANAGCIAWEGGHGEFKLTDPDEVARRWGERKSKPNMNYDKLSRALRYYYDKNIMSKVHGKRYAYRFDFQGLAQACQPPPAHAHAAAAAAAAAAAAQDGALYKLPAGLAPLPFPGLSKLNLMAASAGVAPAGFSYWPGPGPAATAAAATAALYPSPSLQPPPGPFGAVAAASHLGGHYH
Outline: as §1

[11] = molecular target: ETV5 (Homo sapiens, UniProt P41161 1-510); settings: protein: recombinant; tags: N-terminal GST; dsDNA, one strand shown
ETV5, sequence (P41161 whole entry): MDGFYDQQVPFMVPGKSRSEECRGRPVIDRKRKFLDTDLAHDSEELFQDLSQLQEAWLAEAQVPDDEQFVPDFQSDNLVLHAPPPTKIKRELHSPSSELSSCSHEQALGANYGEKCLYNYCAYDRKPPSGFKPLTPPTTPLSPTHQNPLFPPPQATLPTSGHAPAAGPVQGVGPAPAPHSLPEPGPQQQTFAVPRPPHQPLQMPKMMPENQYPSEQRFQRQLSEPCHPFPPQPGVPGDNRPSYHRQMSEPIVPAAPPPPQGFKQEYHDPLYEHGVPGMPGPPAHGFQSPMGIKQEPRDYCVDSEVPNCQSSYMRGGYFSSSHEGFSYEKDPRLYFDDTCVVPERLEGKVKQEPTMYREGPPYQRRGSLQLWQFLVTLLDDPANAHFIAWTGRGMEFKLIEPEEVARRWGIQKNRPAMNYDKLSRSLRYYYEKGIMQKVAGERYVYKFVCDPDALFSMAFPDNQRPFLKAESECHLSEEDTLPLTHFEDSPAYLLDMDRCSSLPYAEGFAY
Outline: as §1

[12] = molecular target: HSF1 (Homo sapiens, UniProt Q00613 1-529); settings: protein: recombinant; tags: N-terminal GST; chain copies: 3; dsDNA, one strand shown
HSF1, sequence (Q00613 whole entry): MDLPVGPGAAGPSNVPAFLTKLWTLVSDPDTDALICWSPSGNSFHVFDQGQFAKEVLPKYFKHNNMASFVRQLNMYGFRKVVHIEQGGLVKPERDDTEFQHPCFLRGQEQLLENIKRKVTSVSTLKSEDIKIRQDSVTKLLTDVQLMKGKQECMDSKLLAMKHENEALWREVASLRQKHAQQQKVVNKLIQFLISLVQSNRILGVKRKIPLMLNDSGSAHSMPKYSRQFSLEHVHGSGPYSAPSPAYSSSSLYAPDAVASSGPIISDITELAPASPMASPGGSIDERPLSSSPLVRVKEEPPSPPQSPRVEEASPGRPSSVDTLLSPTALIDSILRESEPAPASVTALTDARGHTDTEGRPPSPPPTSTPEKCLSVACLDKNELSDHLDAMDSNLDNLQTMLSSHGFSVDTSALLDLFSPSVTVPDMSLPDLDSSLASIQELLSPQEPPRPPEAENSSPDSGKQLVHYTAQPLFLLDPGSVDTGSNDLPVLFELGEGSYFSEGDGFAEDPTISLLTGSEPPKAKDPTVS
Outline: as §1

[13] = molecular target: T8, SPIC (Homo sapiens, UniProt Q8N5J4 1-248); settings: protein: recombinant; tags: N-terminal GST; dsDNA, one strand shown
T8 sequence: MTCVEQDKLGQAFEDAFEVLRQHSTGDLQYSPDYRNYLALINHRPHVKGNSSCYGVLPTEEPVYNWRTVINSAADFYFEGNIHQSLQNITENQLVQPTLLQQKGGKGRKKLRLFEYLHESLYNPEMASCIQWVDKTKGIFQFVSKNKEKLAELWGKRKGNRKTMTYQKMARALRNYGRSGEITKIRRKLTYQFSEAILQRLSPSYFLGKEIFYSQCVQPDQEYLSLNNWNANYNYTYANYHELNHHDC
Outline: as §1

[14] = molecular target: ELF4 (Homo sapiens, UniProt Q99607 1-663); settings: protein: recombinant; tags: N-terminal GST; dsDNA, one strand shown
ELF4, sequence (Q99607 whole entry): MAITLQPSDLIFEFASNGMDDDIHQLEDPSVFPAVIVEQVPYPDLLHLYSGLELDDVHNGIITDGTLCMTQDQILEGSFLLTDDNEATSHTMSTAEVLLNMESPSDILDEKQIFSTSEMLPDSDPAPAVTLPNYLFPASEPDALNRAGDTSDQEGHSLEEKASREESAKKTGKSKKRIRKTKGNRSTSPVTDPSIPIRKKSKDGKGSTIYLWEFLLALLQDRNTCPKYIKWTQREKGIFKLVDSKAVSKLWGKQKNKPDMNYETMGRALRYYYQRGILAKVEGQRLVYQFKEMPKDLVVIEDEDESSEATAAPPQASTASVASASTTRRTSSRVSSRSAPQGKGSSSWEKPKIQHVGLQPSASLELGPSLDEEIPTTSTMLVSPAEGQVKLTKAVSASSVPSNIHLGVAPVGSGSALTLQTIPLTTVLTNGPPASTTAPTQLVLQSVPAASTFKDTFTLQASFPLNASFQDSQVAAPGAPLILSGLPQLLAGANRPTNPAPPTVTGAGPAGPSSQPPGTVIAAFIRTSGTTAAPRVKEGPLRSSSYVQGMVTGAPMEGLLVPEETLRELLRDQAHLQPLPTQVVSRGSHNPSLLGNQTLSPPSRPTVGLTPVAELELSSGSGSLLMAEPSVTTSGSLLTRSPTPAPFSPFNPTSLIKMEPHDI
Outline: as §1

[15] = molecular target: T9, ELK4 (Homo sapiens, UniProt P28324-2 1-405); settings: protein: recombinant; tags: N-terminal GST; dsDNA, one strand shown
T9 sequence: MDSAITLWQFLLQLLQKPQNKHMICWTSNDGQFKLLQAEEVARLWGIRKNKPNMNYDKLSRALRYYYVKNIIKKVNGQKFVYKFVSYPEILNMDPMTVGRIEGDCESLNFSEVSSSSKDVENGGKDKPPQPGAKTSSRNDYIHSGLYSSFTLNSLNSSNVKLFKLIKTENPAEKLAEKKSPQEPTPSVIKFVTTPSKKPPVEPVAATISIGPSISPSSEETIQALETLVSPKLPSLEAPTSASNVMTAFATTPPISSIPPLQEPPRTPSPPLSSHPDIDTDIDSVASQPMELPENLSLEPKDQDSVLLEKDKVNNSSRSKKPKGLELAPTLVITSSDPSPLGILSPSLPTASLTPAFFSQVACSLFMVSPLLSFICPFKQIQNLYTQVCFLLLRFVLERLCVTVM
Outline: as §1

[16] = molecular target: T10, ETV2 (Homo sapiens, UniProt O00321 1-342); settings: protein: recombinant; tags: N-terminal GST; dsDNA, one strand shown
T10 sequence: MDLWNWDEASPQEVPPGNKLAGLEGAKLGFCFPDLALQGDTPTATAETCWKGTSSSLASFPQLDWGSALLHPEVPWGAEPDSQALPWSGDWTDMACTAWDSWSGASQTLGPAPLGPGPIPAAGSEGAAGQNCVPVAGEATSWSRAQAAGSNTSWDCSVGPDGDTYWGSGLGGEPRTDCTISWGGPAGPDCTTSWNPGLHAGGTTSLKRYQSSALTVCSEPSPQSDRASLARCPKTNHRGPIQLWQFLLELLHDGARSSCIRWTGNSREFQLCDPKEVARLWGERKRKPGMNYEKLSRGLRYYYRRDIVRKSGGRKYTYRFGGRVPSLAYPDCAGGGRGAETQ
Outline: as §1

[17] = molecular target: T11, ELF3 (Homo sapiens, UniProt P78545 1-371); settings: protein: recombinant; tags: N-terminal GST; dsDNA, one strand shown
T11 sequence: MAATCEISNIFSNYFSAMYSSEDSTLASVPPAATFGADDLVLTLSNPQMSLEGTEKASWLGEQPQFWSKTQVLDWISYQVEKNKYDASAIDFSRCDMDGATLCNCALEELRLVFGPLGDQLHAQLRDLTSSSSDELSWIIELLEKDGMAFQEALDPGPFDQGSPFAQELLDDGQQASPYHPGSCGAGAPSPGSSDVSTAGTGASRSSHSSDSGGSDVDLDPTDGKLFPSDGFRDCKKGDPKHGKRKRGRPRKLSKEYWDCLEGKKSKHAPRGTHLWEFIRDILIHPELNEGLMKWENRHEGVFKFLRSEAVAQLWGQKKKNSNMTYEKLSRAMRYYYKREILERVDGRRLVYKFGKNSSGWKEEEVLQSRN
Outline: as §1

[18] = molecular target: CRX (Homo sapiens, UniProt O43186 1-299); settings: protein: recombinant; tags: N-terminal GST; dsDNA, one strand shown
CRX, sequence (O43186 whole entry): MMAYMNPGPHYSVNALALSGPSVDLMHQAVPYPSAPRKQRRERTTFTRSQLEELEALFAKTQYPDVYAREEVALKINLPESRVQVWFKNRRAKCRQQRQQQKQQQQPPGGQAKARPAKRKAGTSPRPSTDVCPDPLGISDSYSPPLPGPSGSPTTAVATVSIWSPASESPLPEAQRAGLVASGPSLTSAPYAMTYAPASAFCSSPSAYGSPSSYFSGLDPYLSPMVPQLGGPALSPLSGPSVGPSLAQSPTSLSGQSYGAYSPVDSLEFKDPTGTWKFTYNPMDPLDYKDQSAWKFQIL
Outline: as §1

[19] = molecular target: ETV1 (Homo sapiens, UniProt P50549 1-477); settings: protein: recombinant; tags: N-terminal GST; dsDNA, one strand shown
ETV1, sequence (P50549 whole entry): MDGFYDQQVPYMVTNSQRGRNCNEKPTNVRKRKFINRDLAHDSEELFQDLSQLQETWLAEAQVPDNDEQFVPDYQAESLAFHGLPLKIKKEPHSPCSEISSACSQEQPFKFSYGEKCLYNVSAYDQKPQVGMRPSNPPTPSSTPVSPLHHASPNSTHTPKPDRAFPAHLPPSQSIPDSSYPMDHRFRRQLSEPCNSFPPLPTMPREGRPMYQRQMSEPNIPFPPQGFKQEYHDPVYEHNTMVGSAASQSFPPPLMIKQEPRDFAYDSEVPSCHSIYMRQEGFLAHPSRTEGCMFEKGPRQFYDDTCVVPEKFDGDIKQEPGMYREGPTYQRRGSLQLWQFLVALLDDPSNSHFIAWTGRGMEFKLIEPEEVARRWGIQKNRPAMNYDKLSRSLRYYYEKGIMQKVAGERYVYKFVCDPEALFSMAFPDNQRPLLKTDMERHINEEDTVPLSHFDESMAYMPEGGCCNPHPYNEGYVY
Outline: as §1

## TTAACA
[1]
  binding signal: 1.18 fold enrichment (6-mer frequency, TF over GST control)
[2]
  binding signal: 1.13 fold enrichment (6-mer frequency, TF over GST control)
[3]
  binding signal: 1.15 fold enrichment (6-mer frequency, TF over GST control)
[4]
  binding signal: 1.15 fold enrichment (6-mer frequency, TF over GST control)
[5]
  binding signal: 1.17 fold enrichment (6-mer frequency, TF over GST control)
[6]
  binding signal: 1.13 fold enrichment (6-mer frequency, TF over GST control)
[7]
  binding signal: 1.15 fold enrichment (6-mer frequency, TF over GST control)
[8]
  binding signal: 1.14 fold enrichment (6-mer frequency, TF over GST control)
[9]
  binding signal: 1.19 fold enrichment (6-mer frequency, TF over GST control)
[10]
  binding signal: 1.13 fold enrichment (6-mer frequency, TF over GST control)
[11]
  binding signal: 1.14 fold enrichment (6-mer frequency, TF over GST control)
[12]
  binding signal: 1.65 fold enrichment (6-mer frequency, TF over GST control)
[13]
  binding signal: 1.14 fold enrichment (6-mer frequency, TF over GST control)
[14]
  binding signal: 1.18 fold enrichment (6-mer frequency, TF over GST control)
[15]
  binding signal: 1.28 fold enrichment (6-mer frequency, TF over GST control)
[16]
  binding signal: 1.23 fold enrichment (6-mer frequency, TF over GST control)
[17]
  binding signal: 1.22 fold enrichment (6-mer frequency, TF over GST control)
[18]
  binding signal: 2.34 fold enrichment (6-mer frequency, TF over GST control)
[19]
  binding signal: 1.23 fold enrichment (6-mer frequency, TF over GST control)
